This note sets out measurements from PubChem BioAssay (EPA / NIEHS).

Values joined by “and” are separate entries in the source; they are usually repeats but may differ in a detail not shown here. Equal entries are not always repeated. Inconclusive results are not listed. Some compounds were tested as several samples or in several runs, with calls that do not always agree. Active and inactive are the calls of the source. How the source made its calls, unless noted: active means hit-call score of the fitted dose curve at least 0.9, where 1 is the maximum; inactive means score below 0.9.

Assay [1] is described as follows: CCTE_Shafer_MEA_dev_firing_rate_mean: CCTE's Neural Network Formation Assay for Mean Firing Rate, Shafer Lab (AID 2284031).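 Further: curve fitted for loss of firing so AC50 reflects decreased mean firing rate.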 The method in brief: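 Steps: seed rat cortical cells (1.5 x 10^5/well) with laminin on PEI-coated MEA; dose day 0; record DIV 5/7/9/12, full media and compound exchange after DIV 5 and 9 recordings; compute well-mean firing rate AUC.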
A short description of assay [2]: CCTE_Shafer_MEA_dev_per_burst_spike_percent: CCTE's Neural Network Formation Assay for Percent of Spikes in a Burst, Shafer Lab (AID 2284032).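 Further: fitted as a decrease in burst spike percentage below DMSO baseline.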 The method in brief:
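Value is trapezoidal AUC over recordings on days 5, 7, 9 and 12 of the well-mean fraction of spikes falling in single-electrode bursts; rat cortical cultures exposed continuously from plating, treatment renewed DIV 5 and 9, fitted downward against DMSO.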

The nature of assay [3]: CCTE_Shafer_MEA_dev_active_electrodes_number: CCTE's Neural Network Formation Assay for Number of Active Electrodes, Shafer Lab (AID 2284040; active means hit-call score of the fitted dose curve at least 0.9, where 1 is the maximum;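 further: potency for loss of active electrodes versus DMSO so lower counts are hits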). The method in brief:
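Counts electrodes per well firing at least 5 spikes/min, recorded on days 5, 7, 9 and 12 in rat cortical cultures dosed continuously from plating (treatment refreshed DIV 5, 9). Value is the area under the curve over recordings, fitted downward relative to DMSO.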

The nature of assay [4]: CCTE_Shafer_MEA_dev_burst_rate: CCTE's Neural Network Formation Assay for Burst Rate, Shafer Lab (AID 2284042).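 Further: potency for loss of burst rate below DMSO control.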 The method in brief:
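Rat primary cortical cultures on PEI/laminin MEA; compound from plating, re-dosed at DIV 5, 9 media change. Single-electrode bursts/recording length, well mean of active electrodes; AUC over DIV 5–12 recordings; loss-of-signal vs DMSO.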

Assay [5] in a line: CCTE_Shafer_MEA_dev_burst_duration_mean: CCTE's Neural Network Formation Assay for Mean Burst Duration, Shafer Lab (AID 2284045). The method in brief:
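Network-formation assay in primary rat cortical neurons; treatment spans twelve days of development. Mean burst duration per well is integrated by trapezoidal AUC and fitted in the loss-of-signal direction against DMSO baseline.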

A short description of assay [6]: CCTE_Shafer_MEA_dev_interburst_interval_mean: CCTE's Neural Network Formation Assay for Mean Interburst Interval, Shafer Lab (AID 2284046).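 Further: well-mean interburst interval of bursting electrodes as AUC over four recording days; curve fitted for decrease in interburst interval relative to DMSO.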 The method in brief:
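Rat cortical neurons, 1.5 x 10^5 cells/well, 48-well MEA; compound from day 0 through DIV 12, media and treatment renewed DIV 5/9. Recordings DIV 5, 7, 9, 12; well-mean interburst interval → trapezoidal AUC, loss direction vs DMSO.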

The nature of assay [7]: CCTE_Shafer_MEA_dev_inter_network_spike_interval_mean: CCTE's Neural Network Formation Assay for Mean Inter-network Spike Interval, Shafer Lab (AID 2284047). The method in brief:
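Primary rat cortical neurons on PEI-coated 48-well MEAs (16 electrodes/well) were exposed from plating day 0 to DIV 12, with dosing renewed at DIV 5 and 9. Recordings at DIV 5, 7, 9, 12 were collapsed by trapezoidal AUC, loss-of-signal fit vs DMSO.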

Assay [8] can be described thus: CCTE_Shafer_MEA_dev_network_spike_number: CCTE's Neural Network Formation Assay for Number of Network Spikes, Shafer Lab (AID 2284048).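 Further: synchronized bursts across electrodes counted on days 5 7 9 12 and integrated as AUC.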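 On AC50: fit as a loss of signal meaning fewer network spikes than DMSO.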 The method in brief:
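Extracellular recordings from 16-electrode wells track network formation in rat cortical cultures under continuous treatment from plating. The endpoint is network spike number, expressed as AUC across DIV 5–12 relative to DMSO vehicle.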

Assay [9] can be described thus: CCTE_Shafer_MEA_dev_network_spike_peak: CCTE's Neural Network Formation Assay for Mean Number of Electrodes in Network Spike, Shafer Lab (AID 2284049).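 Further: fitted for loss of signal meaning fewer electrodes in network spikes than DMSO.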 The method in brief:
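Continuous 12-day exposure of rat cortical cultures, starting at plating, on MEA plates. Endpoint: electrodes participating in network-spike peaks, AUC across DIV 5–12, DMSO as negative control.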

Assay [10] can be described thus: CCTE_Shafer_MEA_dev_spike_duration_mean: CCTE's Neural Network Formation Assay for Mean Spike Duration, Shafer Lab (AID 2284051).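 Further: mean network spike duration pooled as area under curve over DIV 5 to 12 recordings; potency for a decrease in mean network spike duration versus DMSO.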 The method in brief: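 Rat cortical primary cultures, 48-well MEA (16 electrodes/well); compound from plating, renewed DIV 5, 9. Network spike duration (AxIS adaptive detector) recorded DIV 5/7/9/12, combined as trapezoidal AUC; loss direction vs DMSO.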

The nature of assay [11]: CCTE_Shafer_MEA_dev_network_spike_duration_std: CCTE's Neural Network Formation Assay for Standard Deviation of Network Spike Duration, Shafer Lab (AID 2284052).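 Further: area under curve of spike duration SD across recording days 5 to 12; hits are decreases in network spike duration SD versus DMSO vehicle.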 The method in brief: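 Rat cortical cultures, 1.5 x 10^5 cells/well, exposed continuously from plating to DIV 12 with media/compound renewal at DIV 5, 9. Spontaneous activity recorded DIV 5/7/9/12, AxIS adaptive spike detector; AUC across days; negative direction vs DMSO.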

Assay [12] in a line: CCTE_Shafer_MEA_dev_per_network_spike_spike_number_mean: CCTE's Neural Network Formation Assay for Mean Number of Spikes in a Network Spike, Shafer Lab (AID 2284053).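 Further: fitted as decrease in spikes per network spike relative to DMSO.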 The method in brief: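 Rat cortical primary cultures on 48-well MEA; compound from day 0, re-dosed with full media change DIV 5, 9. Recorded DIV 5, 7, 9, 12; spikes in 0.05 s window at network-spike peak ÷ total network spikes; AUC; loss vs DMSO.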

A short description of assay [13]: CCTE_Shafer_MEA_dev_LDH: CCTE's Lactate Dehydrogenase Assay for Cytotoxicity in the Neural Network Formation Assay, Shafer Lab (AID 2284068; active means hit-call score of the fitted dose curve at least 0.9, where 1 is the maximum;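 further: exposure for twelve days from plating with re-dosing on DIV 5 and 9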). The method in brief:
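Rat cortical primary neurons, MEA culture; dosing day 0–12, full medium plus compound exchange DIV 5, 9. Read-out: LDH enzyme activity, spectrophotometric. DMSO = negative control/baseline; signal loss → cytotoxicity.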

Assay [14] is described as follows: CCTE_Shafer_MEA_dev_AB: CCTE's Alamar Blue Assay for Cytotoxicity in the Neural Network Formation Assay, Shafer Lab (AID 2284083; active means hit-call score of the fitted dose curve at least 0.9, where 1 is the maximum;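 further: resazurin reduction fluorescence as viability of cultured neurons; twelve days of exposure from plating with re-dosing on DIV 5 and 9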). The method in brief:
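Rat cortical primary cultures, 1.5 x 10^5 cells/well on MEA; continuous compound exposure over 12 days of network development, re-dosed with full medium change DIV 5 and 9. Alamar Blue fluorescence; loss of signal = cytotoxicity vs DMSO baseline.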

Assay [15] in a line: CCTE_Shafer_MEA_dev_correlation_coefficient_mean: CCTE's Neural Network Formation Assay for Mean Correlation Coefficient, Shafer Lab (AID 2284093).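 Further: well mean pairwise spike train correlation integrated as AUC over recording days 5 to 12; potency fitted for loss of correlation relative to DMSO vehicle wells.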 The method in brief: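 Rat cortical cultures, 1.5 x 10^5 cells/well, dosed from day 0 for 12 days. Spontaneous spikes recorded DIV 5/7/9/12; electrode-pair correlation coefficients averaged, AUC taken. Fit in loss direction vs DMSO.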

The nature of assay [16]: IUF_NPC1b_proliferation_BrdU_72hr: Leibniz Research Institute for Environmental Medicine (IUF) 72-hour Neural Progenitor Cell Bromodeoxyuridine (BrdU) Proliferation Assay (NPC1b) (AID 2284207). The method in brief:
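Neural progenitor spheres of human fetal origin are treated for three days; BrdU added for the last 16 h is quantified by luminescence ELISA, with DMSO as baseline and EGF/FGF omission as positive control.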

A short description of assay [17]: IUF_NPC1a_proliferation_area_72hr: Leibniz Research Institute for Environmental Medicine (IUF) 72-hour Neural Progenitor Cell Proliferation Area Assay (NPC1a) (AID 2284208). The method in brief: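 hNPC spheres (human fetal cortex, GW 16-19), one per poly-Hema U-bottom well; EGF+FGF medium; dosed day 0, no re-dosing; 72 h, 37C, 5% CO2; phase-contrast sphere area; DMSO = baseline; minus-GF = positive ctrl.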

Assay [18] can be described thus: IUF_NPC1_viability_72hr: Viability Assessment at 72 hours in the Leibniz Research Institute for Environmental Medicine (IUF) Neural Progenitor Cell Proliferation Assay (NPC1) (AID 2284209). The method in brief:
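Spheres of primary human neural progenitors were plated singly in proliferation medium and treated for 72 h. Mitochondrial reduction of resazurin was then measured by fluorescence and analysed against DMSO controls.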

What is called AC50 is the concentration at which the activity in the assay is half-maximal. On to `CN(C)CCCn1cc(C2=C(c3c[nH]c4ccccc34)C(=O)NC2=O)c2ccccc21`, for which the AC50 was 1.97 µM (active) [middle of 4 runs] in [1]; 4.52 µM (active) and 2.95 µM (active) and 5 µM (active) in assay [2]; 4.2 µM (active) [middle of 4 runs] in [3]; 1.61 µM (active) [middle of 4 runs] in [4]; 264 nM (active) and 467 nM (active) and 1.58 µM (active) in assay [8]; 3.8 µM (active) and 3.08 µM (active) and 5 µM (active) in [9]. Further, the AC50 in [10] was 6.41 µM (active) and 5 µM (active) and 3.28 µM (active); in [12], 1.61 µM (active) and 2.57 µM (active) and 5 µM (active); in assay [13], 7.97 µM (active); in assay [14], 7.86 µM (active) [middle of 4 runs]; in assay [15], 3.16 µM (active) [middle of 4 runs]; in assay [16], 0.263 µM (active). The AC50 in [17] was 11.6 µM (active). Further, the compound was classed as inactive in [5], in assay [6], in assay [7], in assay [8], in assay [11] and in [18].
